# Source: PubChem BioAssay (NCI)
# Compounds without any hit were thinned out: in the full panel of roughly 79,000, 15% have a hit. Unmarked numbers belong to inactive results. The source made the active and inactive calls. No stated cut-off is given here; in the data, active means growth inhibition above about 70%; inactive means the rest.
# What was measured:
# [1] = NCI Yeast Anticancer Drug Screen. Data for the rad52 strain (AID 147);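 further: 0% = growth of vehicle-treated control cultures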; settings: S. cerevisiae rad52 mutant growth inhibition, hits give high values
# In short: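 Screen used a yeast mutant impaired in DNA repair. After compound exposure, growth was measured. Values reflect inhibition compared with vehicle-treated cells.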
# [2] = NCI Yeast Anticancer Drug Screen. Data for the wt1 strain (AID 149);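 further: 0% = growth of vehicle-treated wt1 cultures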; settings: S. cerevisiae wt1 strain (SPY 50644) growth inhibition, hits give high values
# In short: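 Measured: growth of wt1 yeast under compound versus vehicle treatment, reported as inhibition.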
# [3] = NCI Yeast Anticancer Drug Screen. Data for the rad50EPP+ strain (AID 151);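 further: 0% = growth of vehicle-treated control cultures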; settings: S. cerevisiae rad50 mutant strain, hits give high values
# In short: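 Exposing the rad50EPP+ strain to each compound, growth was compared with vehicle-only cultures to give inhibition.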
# [4] = NCI Yeast Anticancer Drug Screen. Data for the mgt1 strain (AID 153); settings: S. cerevisiae mgt1 mutant growth inhibition, hits give high values
# In short: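 Genetically defined yeast (mgt1) treated with compound; inhibition of growth expressed against vehicle-treated controls.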
# [5] = NCI Yeast Anticancer Drug Screen. Data for the rad50 strain (AID 155);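 further: 0% = growth of vehicle-only cultures of the same strain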; settings: S. cerevisiae rad50 strain growth inhibition, hits give high values
# In short: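 Growth of the mutant yeast was measured after compound exposure and referenced to vehicle-treated cultures.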
# [6] = NCI Yeast Anticancer Drug Screen. Data for the mec2-1 strain (AID 157); settings: S. cerevisiae mec2-1 strain, hits give high values
# In short: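 Readout is yeast growth inhibition, normalised to vehicle-treated controls, in the mec2-1 strain exposed to compound.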
# [7] = NCI Yeast Anticancer Drug Screen. Data for the rad14 strain (AID 159);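 further: 0% = growth of vehicle-treated control cultures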; settings: S. cerevisiae rad14 strain growth inhibition, hits give high values
# In short: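 Here, inhibition of yeast growth was measured after compound exposure, using a strain with a genetic defect in DNA damage repair and vehicle-treated cultures as the reference.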
# [8] = NCI Yeast Anticancer Drug Screen. Data for the sgs1 mgt1 strain (AID 161);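 further: 0% = growth of cultures given vehicle only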; settings: S. cerevisiae sgs1 mgt1 strain, hits give high values
# In short: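 Yeast cells carrying a defined DNA-repair defect were exposed to test compounds. Growth inhibition was measured relative to vehicle-treated controls.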
# [9] = NCI Yeast Anticancer Drug Screen. Data for the CLN2oe strain (AID 163);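 further: 0% = growth of vehicle-only control cultures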; settings: S. cerevisiae CLN2oe strain, hits give high values
# In short: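 Values reflect how much compound exposure reduced yeast growth, referenced to vehicle-exposed cells. Assay organism is a strain with a defined genetic change affecting cell-cycle control.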
# [10] = NCI Yeast Anticancer Drug Screen. Data for the cln2 rad14 strain (AID 165);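 further: 0% = growth equal to vehicle treated cultures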; settings: S. cerevisiae cln2 rad14 strain, hits give high values
# In short: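 Relative to vehicle controls, growth inhibition of compound-treated cln2 rad14 yeast was recorded.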
# [11] = NCI Yeast Anticancer Drug Screen. Data for the bub3 strain (AID 167); settings: S. cerevisiae bub3 mutant strain, hits give high values
# In short: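 Whole-cell yeast assay. The mutant strain was incubated with compounds, and growth inhibition was determined by comparison with vehicle-treated cells.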
# [12] = NCI Yeast Anticancer Drug Screen. Data for the wt2 strain (AID 169);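 further: 0% = growth of vehicle-treated yeast cultures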; settings: S. cerevisiae wt2 strain growth inhibition, hits give high values
# In short: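 Values express reduction in yeast growth under compound treatment, referenced to vehicle-treated cells.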
# [13] = NCI Yeast Anticancer Drug Screen. Data for the mlh1 strain (AID 171);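 further: 0% = growth of vehicle-treated control cultures of the same strain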; settings: S. cerevisiae mlh1 strain growth inhibition, hits give high values
# In short: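 Steps: expose the defined-mutant yeast strain to compound; expose a parallel culture to vehicle; measure growth; express compound effect as inhibition relative to the vehicle culture.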
# [14] = NCI Yeast Anticancer Drug Screen. Data for the sgs1 strain (AID 173);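 further: 0% = growth of vehicle-only control cultures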; settings: S. cerevisiae sgs1 mutant, hits give high values
# In short: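 Treat defined-mutant yeast with compound; measure growth; calculate inhibition relative to vehicle-treated cells.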
# [15] = NCI Yeast Anticancer Drug Screen. Data for the rad18 strain (AID 177); settings: S. cerevisiae rad18 mutant growth inhibition, hits give high values
# In short: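 A genetically defined yeast mutant impaired in DNA damage repair was treated with test compounds, then its growth was measured against cultures receiving vehicle alone.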
# [16] = NCI Yeast Anticancer Drug Screen. Data for the mlh1 rad18 strain (AID 175); settings: S. cerevisiae mlh1 rad18 strain growth inhibition, hits give high values
# In short: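 Test agents were incubated with a yeast strain of defined genotype (DNA damage repair defect). Inhibition of growth was derived by comparison with vehicle-exposed cultures.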
# [17] = at 5.0 µM (retest, dose inferred, filed as 0.5)
# [18] = at 50.0 µM (retest, dose inferred, filed as 5.0)
smiles,measurement,setting,value
C[C@]12CCc3nonc3C1CC[C@@H]1C2CC[C@]2(C)C(=O)CCC12 (stereo partly drawn),growth inhibition,[1]; at 1.2 µM,4%
same,growth inhibition,[1]; at 3.7 µM,5%
same,growth inhibition,[1]; at 11.0 µM,22%
same,growth inhibition,[1]; at 33.0 µM,36%
same,growth inhibition,[1]; at 100.0 µM,66%
same,growth inhibition,[2]; at 1.2 µM,0%
same,growth inhibition,[2]; at 3.7 µM,-2%
same,growth inhibition,[2]; at 11.0 µM,-4%
same,growth inhibition,[2]; at 33.0 µM,6%
same,growth inhibition,[2]; at 100.0 µM,21%
same,growth inhibition,[3]; at 1.2 µM,0%
same,growth inhibition,[3]; at 3.7 µM,1%
same,growth inhibition,[3]; at 11.0 µM,5%
same,growth inhibition,[3]; at 33.0 µM,12%
same,growth inhibition,[3]; at 100.0 µM,13%
same,growth inhibition,[4]; at 1.2 µM,8%
same,growth inhibition,[4]; at 3.7 µM,6%
same,growth inhibition,[4]; at 11.0 µM,19%
same,growth inhibition,[4]; at 33.0 µM,42%
same,growth inhibition,[4]; at 100.0 µM,59%
same,growth inhibition,[5]; at 1.2 µM,11%
same,growth inhibition,[5]; at 3.7 µM,7%
same,growth inhibition,[5]; [17],51%
same,growth inhibition,[5]; at 11.0 µM,28%
same,growth inhibition,[5]; at 33.0 µM,62%
same,growth inhibition,[5]; [18],68%
same,growth inhibition,[5]; at 50.0 µM,68%
same,growth inhibition,[5]; at 100.0 µM,76% (active)
same,growth inhibition,[6]; at 1.2 µM,-1%
same,growth inhibition,[6]; at 3.7 µM,-3%
same,growth inhibition,[6]; [17],26%
same,growth inhibition,[6]; at 11.0 µM,10%
same,growth inhibition,[6]; at 33.0 µM,15%
same,growth inhibition,[6]; [18],40%
same,growth inhibition,[6]; at 50.0 µM,33.2%
same,growth inhibition,[6]; at 100.0 µM,36%
same,growth inhibition,[7]; at 1.2 µM,27%
same,growth inhibition,[7]; at 3.7 µM,38%
same,growth inhibition,[7]; at 11.0 µM,38%
same,growth inhibition,[7]; at 33.0 µM,46%
same,growth inhibition,[7]; at 100.0 µM,60%
same,growth inhibition,[8]; [17],46%
same,growth inhibition,[8]; [18],73% (active)
same,growth inhibition,[8]; at 50.0 µM,81.5% (active)
same,growth inhibition,[9]; at 1.2 µM,17%
same,growth inhibition,[9]; at 3.7 µM,25%
same,growth inhibition,[9]; at 11.0 µM,28%
same,growth inhibition,[9]; at 33.0 µM,41%
same,growth inhibition,[9]; at 100.0 µM,51%
same,growth inhibition,[10]; [17],54%
same,growth inhibition,[10]; [18],57%
same,growth inhibition,[10]; at 50.0 µM,44.1%
same,growth inhibition,[11]; at 1.2 µM,1%
same,growth inhibition,[11]; at 3.7 µM,6%
same,growth inhibition,[11]; [17],14%
same,growth inhibition,[11]; at 11.0 µM,19%
same,growth inhibition,[11]; at 33.0 µM,24%
same,growth inhibition,[11]; [18],76% (active)
same,growth inhibition,[11]; at 50.0 µM,35.8%
same,growth inhibition,[11]; at 100.0 µM,49%
same,growth inhibition,[12]; at 1.2 µM,5%
same,growth inhibition,[12]; at 3.7 µM,6%
same,growth inhibition,[12]; at 11.0 µM,1%
same,growth inhibition,[12]; at 33.0 µM,14%
same,growth inhibition,[12]; at 100.0 µM,39%
same,growth inhibition,[13]; at 1.2 µM,-4%
same,growth inhibition,[13]; at 3.7 µM,-3%
same,growth inhibition,[13]; at 11.0 µM,-1%
same,growth inhibition,[13]; at 33.0 µM,19%
same,growth inhibition,[13]; at 100.0 µM,50%
same,growth inhibition,[14]; at 1.2 µM,13%
same,growth inhibition,[14]; at 3.7 µM,21%
same,growth inhibition,[14]; at 11.0 µM,31%
same,growth inhibition,[14]; at 33.0 µM,50%
same,growth inhibition,[14]; at 100.0 µM,78% (active)
same,growth inhibition,[15]; at 1.2 µM,14%
same,growth inhibition,[15]; at 3.7 µM,12%
same,growth inhibition,[15]; at 11.0 µM,19%
same,growth inhibition,[15]; at 33.0 µM,28%
same,growth inhibition,[15]; at 100.0 µM,62%
O=[N+]([O-])c1ccc(-n2nc3ccc4c(no[n+]4[O-])c3[n+]2[O-])c([N+](=O)[O-])c1,growth inhibition,[1]; at 1.2 µM,0%
same,growth inhibition,[1]; at 3.7 µM,1%
same,growth inhibition,[1]; at 11.0 µM,2%
same,growth inhibition,[1]; at 33.0 µM,4%
same,growth inhibition,[1]; at 100.0 µM,6%
same,growth inhibition,[2]; at 1.2 µM,-2%
same,growth inhibition,[2]; at 3.7 µM,-2%
same,growth inhibition,[2]; at 11.0 µM,-2%
same,growth inhibition,[2]; at 33.0 µM,0%
same,growth inhibition,[2]; at 100.0 µM,3%
same,growth inhibition,[3]; at 1.2 µM,3%
same,growth inhibition,[3]; at 3.7 µM,8%
same,growth inhibition,[3]; at 11.0 µM,13%
same,growth inhibition,[3]; at 33.0 µM,26%
same,growth inhibition,[3]; at 100.0 µM,24%
same,growth inhibition,[4]; at 1.2 µM,-4%
same,growth inhibition,[4]; at 3.7 µM,-3%
same,growth inhibition,[4]; at 11.0 µM,5%
same,growth inhibition,[4]; at 33.0 µM,-3%
same,growth inhibition,[4]; at 100.0 µM,-2%
same,growth inhibition,[5]; at 1.2 µM,-1%
same,growth inhibition,[5]; at 3.7 µM,1%
same,growth inhibition,[5]; [17],20%
same,growth inhibition,[5]; at 11.0 µM,-5%
same,growth inhibition,[5]; at 33.0 µM,6%
same,growth inhibition,[5]; [18],98% (active)
same,growth inhibition,[5]; at 50.0 µM,30.4%
same,growth inhibition,[5]; at 100.0 µM,4%
same,growth inhibition,[6]; at 1.2 µM,3%
same,growth inhibition,[6]; at 3.7 µM,0%
same,growth inhibition,[6]; [17],23%
same,growth inhibition,[6]; at 11.0 µM,2%
same,growth inhibition,[6]; at 33.0 µM,3%
same,growth inhibition,[6]; [18],98% (active)
same,growth inhibition,[6]; at 50.0 µM,9.9%
same,growth inhibition,[6]; at 100.0 µM,2%
same,growth inhibition,[7]; at 1.2 µM,-3%
same,growth inhibition,[7]; at 3.7 µM,-1%
same,growth inhibition,[7]; at 11.0 µM,7%
same,growth inhibition,[7]; at 33.0 µM,8%
same,growth inhibition,[7]; at 100.0 µM,8%
same,growth inhibition,[8]; [17],16%
same,growth inhibition,[8]; [18],97% (active)
same,growth inhibition,[8]; at 50.0 µM,70.5% (active)
same,growth inhibition,[9]; at 1.2 µM,-1%
same,growth inhibition,[9]; at 3.7 µM,-5%
same,growth inhibition,[9]; at 11.0 µM,-6%
same,growth inhibition,[9]; at 33.0 µM,-2%
same,growth inhibition,[9]; at 100.0 µM,2%
same,growth inhibition,[10]; [17],44%
same,growth inhibition,[10]; [18],97% (active)
same,growth inhibition,[10]; at 50.0 µM,9.9%
same,growth inhibition,[11]; at 1.2 µM,-3%
same,growth inhibition,[11]; at 3.7 µM,1%
same,growth inhibition,[11]; [17],-14%
same,growth inhibition,[11]; at 11.0 µM,10%
same,growth inhibition,[11]; at 33.0 µM,8%
same,growth inhibition,[11]; [18],96% (active)
same,growth inhibition,[11]; at 50.0 µM,66.7%
same,growth inhibition,[11]; at 100.0 µM,9%
same,growth inhibition,[13]; at 1.2 µM,0%
same,growth inhibition,[13]; at 3.7 µM,-4%
same,growth inhibition,[13]; at 11.0 µM,-3%
same,growth inhibition,[13]; at 33.0 µM,1%
same,growth inhibition,[13]; at 100.0 µM,-5%
same,growth inhibition,[14]; at 1.2 µM,-1%
same,growth inhibition,[14]; at 3.7 µM,1%
same,growth inhibition,[14]; at 11.0 µM,3%
same,growth inhibition,[14]; at 33.0 µM,4%
same,growth inhibition,[14]; at 100.0 µM,6%
same,growth inhibition,[16]; [17],28%
same,growth inhibition,[16]; [18],97% (active)
same,growth inhibition,[16]; at 50.0 µM,-13.2%
same,growth inhibition,[15]; at 1.2 µM,-1%
same,growth inhibition,[15]; at 3.7 µM,4%
same,growth inhibition,[15]; at 11.0 µM,7%
same,growth inhibition,[15]; at 33.0 µM,1%
same,growth inhibition,[15]; at 100.0 µM,19%
